HGIII-sPLA2 inh: Inhibits HGIII-sPLA2 liposome hydrolysis, primary screen; 370,000 tested, 0.56% active; inhibition, % at 12.2 µM; Q9NZ20; QFRET BODIPY PC-A2 liposome hydrolysis, fluorescence;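 active = inhibition above mean plus 3 SD of compounds lying within the high and low control bounds, cut at about 19% in these data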;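 also: 0% = median of test compound wells and 100% = no enzyme DMSO wells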
ADAM17 inh: inhibits human ADAM17; P78536; recombinant ADAM17, EDANS/DABCYL FRET peptide cleavage; inhibition, % at 6.95 µM; 370,000 tested, 0.83% active; AID 720648;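 active = inhibition above the mean of compounds lying between control limits plus 3 SD, set per campaign, cut at about 8.5% in these data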;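 also: 0% = DMSO-only wells as the low control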
ADAM10 inh: ADAM10 inhibition, QFRET primary screen; O14672; recombinant ADAM10, EDANS/DABCYL FRET peptide cleavage, 3 h; inhibition, % at 7 µM; 370,000 tested, 0.62% active; AID 720582;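 active = inhibition above a per-campaign cutoff equal to the mean of compounds falling between control-based bounds plus 3 SD, cut at about 20% in these data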;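 also: 0% = DMSO wells while the 100% control is not disclosed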
Target sequence (O14672 214-748 limits assumed): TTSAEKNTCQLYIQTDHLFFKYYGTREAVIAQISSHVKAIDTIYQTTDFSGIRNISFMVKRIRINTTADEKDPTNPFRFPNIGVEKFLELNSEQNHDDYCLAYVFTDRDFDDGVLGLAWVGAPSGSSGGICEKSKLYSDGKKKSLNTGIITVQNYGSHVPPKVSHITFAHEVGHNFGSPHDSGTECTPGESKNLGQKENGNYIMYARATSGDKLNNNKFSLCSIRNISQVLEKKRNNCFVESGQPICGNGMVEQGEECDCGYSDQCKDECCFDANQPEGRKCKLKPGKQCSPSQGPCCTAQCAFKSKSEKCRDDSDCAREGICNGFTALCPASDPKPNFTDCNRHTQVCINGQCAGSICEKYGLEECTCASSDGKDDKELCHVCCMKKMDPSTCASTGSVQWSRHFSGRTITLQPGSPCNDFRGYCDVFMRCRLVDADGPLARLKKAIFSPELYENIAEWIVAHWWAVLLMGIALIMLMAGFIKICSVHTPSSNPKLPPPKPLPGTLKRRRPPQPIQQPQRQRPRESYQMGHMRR
FAS-TE inh: blocks the thioesterase domain of human fatty acid synthase; P49327; recombinant FAS-TE, OMFH fluorogenic substrate, fluorescence endpoint; inhibition, % at 15 µM; 360,000 tested, 0.67% active;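 active = compounds whose normalised, plate-corrected inhibition of enzyme fluorescence in the single-dose primary screen is 50% or more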;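 also: 0% = DMSO with enzyme and 100% = substrate without enzyme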
GRIN3A LBD mod: modulators (binders) of human NR3A ligand-binding domain | NR3A LBD differential scanning fluorimetry, Tm shift; 0% = protein alone, 100% = glycine-bound protein | Tm shift relative to glycine control, % at 25 µM | 340,000 tested, 2.5% active;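 active = melting temperature shift of at least 10% of the positive control shift, at one fixed dose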
FAS-TE inh conf: confirmation of human fatty acid synthase thioesterase inhibitors; shares compounds with FAS-TE inh; recombinant FAS-TE, OMFH fluorogenic substrate, fluorescence; inhibition, % at 15 µM; 2,300 tested, 45% active; AID 624325;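 active = compounds inhibiting the enzyme by at least 50% at 15 µM in any one of the replicates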;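 also: 0% = enzyme with DMSO only and 100% = wells lacking enzyme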
Numbers without * were called inactive. Compounds with a hit are over-represented: about 4.3% of the library has one in this group of screens.

`O=C1CC(/C=C/c2ccccc2)(C(=O)NC2CCCC2)N1c1ccc(S(=O)(=O)N2CCCC2)cc1` (configuration not stated) gave HGIII-sPLA2 inh 8, ADAM17 inh -2, ADAM10 inh -8, FAS-TE inh 75*, GRIN3A LBD mod -5 and FAS-TE inh conf 9.
`COc1cc2cc(CN(Cc3cccs3)C(=S)Nc3ccccc3)c(=O)[nH]c2cc1OC` gave HGIII-sPLA2 inh 10, ADAM17 inh -32, ADAM10 inh -115, FAS-TE inh 79*, GRIN3A LBD mod 17* and FAS-TE inh conf 31.
Cc1cccc(Cn2cc(COC(=O)N3CCOCC3)nn2)c1 was read as HGIII-sPLA2 inh 3, ADAM17 inh -5 and ADAM10 inh 4.
Screening Nc1nc(-c2ccccc2)cs1 returned HGIII-sPLA2 inh 4, ADAM17 inh -5, ADAM10 inh 2, FAS-TE inh -8 and GRIN3A LBD mod -6.
O=C(c1cc2cc3ccc(Cl)cc3nc2o1)N1CCCCCC1 was read as FAS-TE inh 62*, GRIN3A LBD mod 0 and FAS-TE inh conf 41*.
N#Cc1ccccc1Sc1ccccc1C(=O)Nc1ccc(Br)cc1 was read as HGIII-sPLA2 inh -28, ADAM17 inh 6, ADAM10 inh 16, FAS-TE inh 51*, GRIN3A LBD mod 0 and FAS-TE inh conf -7.
CC(NC(=O)Cn1cc([N+](=O)[O-])cn1)c1ccc(C(C)(C)C)cc1 (configuration not stated) was read as HGIII-sPLA2 inh -3, ADAM17 inh -1, ADAM10 inh 3, FAS-TE inh 76*, GRIN3A LBD mod 0 and FAS-TE inh conf 55*.
Cc1ccc2c(Cl)cc(Cl)c(OCC(=O)Nc3cc(S(=O)(=O)N(C)C)ccc3C)c2n1 was read as HGIII-sPLA2 inh -11, ADAM17 inh 0, ADAM10 inh 3, FAS-TE inh 52*, GRIN3A LBD mod -6 and FAS-TE inh conf 2.
`COc1cccc(Oc2ccc(N)cn2)c1` gave HGIII-sPLA2 inh -3, ADAM17 inh -9, ADAM10 inh -32, FAS-TE inh -2 and GRIN3A LBD mod -1.
Screening CCOC(=O)c1c(NC(=O)CSc2ncnc3[nH]ncc23)sc2c1CCC(C)C2 (configuration not stated) returned HGIII-sPLA2 inh -1, ADAM17 inh 2, ADAM10 inh -2, FAS-TE inh -25 and GRIN3A LBD mod 0.
O=C(Nc1cccc(C(F)(F)F)c1)OC1CC2CC1[C@H]1CCCCN1[C@H]2Cc1ccccc1 (some centres not stated) was read as HGIII-sPLA2 inh 4, ADAM17 inh -2 and ADAM10 inh -3.
Screening Cc1ccccc1Cn1cc(CN2[C@@H](Cc3ccccc3)COc3cc(Br)ccc3S2(=O)=O)nn1 returned HGIII-sPLA2 inh 7, ADAM17 inh -3 and ADAM10 inh -12.
For Cc1ccc(CN2CC(=O)N3[C@H]4c5cc(C)ccc5OC[C@@H]4[C@H](c4ccccc4)[C@]3(C)C2=O)cc1 the results were HGIII-sPLA2 inh -1, ADAM17 inh 1, ADAM10 inh 3, FAS-TE inh 52*, GRIN3A LBD mod -3 and FAS-TE inh conf 9.
Screening O=C(CSc1ccc([N+](=O)[O-])cc1)NCC1CCCCC1 returned HGIII-sPLA2 inh -8, ADAM17 inh 1, ADAM10 inh -1, FAS-TE inh 55*, GRIN3A LBD mod 2 and FAS-TE inh conf 62*.
`Cc1ccc(-c2nnc(SCC(=O)N/N=C/c3c(C)nn(-c4ccccc4)c3C)n2-c2ccc(C)cc2)cc1` gave HGIII-sPLA2 inh -4, ADAM17 inh 3, ADAM10 inh -5, FAS-TE inh 62*, GRIN3A LBD mod 0 and FAS-TE inh conf 16.
For CCCCc1c(-c2ccccc2OC)ncn1Cc1cccc(OC)c1 the results were HGIII-sPLA2 inh -7, ADAM17 inh -1 and ADAM10 inh -6.
